For three compounds, outcome and AC50 results are on record in PubChem BioAssay (EPA / NIEHS).

Holding throughout (conditions): mRNA level, 48 h; actives raise or lower the signal
Read-out in experiment [1]: Heat shock 70 kDa protein 1 (HSPA1A), gene 3303
The experiment is described as follows: LTEA_HepaRG_HSPA1A: Life Technologies and Expression Analysis (LTEA) Assay for Heat shock 70 kDa protein 1 (HSPA1A) using HepaRG (AID 2283502). The procedure, abridged:
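Cells were plated and cultured for 48 h, then switched to serum-free induction medium. Chemicals were added at eight half-log concentrations up to 100 uM for 48 h. RNA was then isolated and HSPA1A measured by qRT-PCR with bidirectional curve fitting against DMSO.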

Read-out in experiment [2]: Hypoxia-inducible factor 1-alpha (Homo sapiens) (UniProt Q16665)
As to the kind of experiment: LTEA_HepaRG_HIF1A: Life Technologies and Expression Analysis (LTEA) Assay for Hypoxia-inducible factor 1 (HIF1A) Trancription factor using HepaRG (AID 2283503). The procedure, abridged:
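HIF1A transcript level read by qRT-PCR (ACTB, GAPDH, POLR2A normalization) after 48 h chemical exposure of HepaRG cultures. Eight half-log concentrations, top 100 uM, 0.5% DMSO vehicle, duplicates; bidirectional curve fit against DMSO baseline.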

Read-out in experiment [3]: 3-Hydroxy-3-Methylglutaryl-CoA Synthase 2 (HMGCS2), HMGCS2 (gene 3158)
As to the kind of experiment: LTEA_HepaRG_HMGCS2: Life Technologies and Expression Analysis (LTEA) Assay for 3-Hydroxy-3-Methylglutaryl-CoA Synthase 2 (HMGCS2) using HepaRG (AID 2283504). The procedure, abridged:
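qRT-PCR read-out of HMGCS2 transcript, normalised to three housekeeping genes, in HepaRG cells after 48 h chemical exposure. Eight-point curves from 100 uM, half-log dilutions, 0.5% DMSO vehicle; gain or loss fitted relative to DMSO baseline.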

Read-out in another experiment: HGF (gene 3082)
As to the kind of experiment: LTEA_HepaRG_HGF: Life Technologies and Expression Analysis (LTEA) Assay for Hepatocyte Growth Facto (HGF) using HepaRG (AID 2283505). The procedure, abridged: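 HepaRG, 48 h dosing, 8-pt half-log series from 100 uM in 0.5% DMSO, duplicates. Readout: TaqMan qRT-PCR of HGF mRNA, housekeeping-normalized; bidirectional curve fit vs DMSO baseline.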

Read-out in experiment [4]: Insulin Like Growth Factor 1 (IGF1), IGF1 (gene 3479)
As to the kind of experiment: LTEA_HepaRG_IGF1: Life Technologies and Expression Analysis (LTEA) Assay for Insulin Like Growth Factor 1 (IGF1) using HepaRG (AID 2283506). Put shortly:
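Cells are thawed, plated and cultured 48 h, then exposed in duplicate to chemical (highest 100 uM, half-log steps, 0.5% DMSO) for another 48 h. Total RNA is analysed by Fluidigm qRT-PCR for IGF1 expression relative to vehicle.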

Read-out in experiment [5]: Intercellular Adhesion Molecule 1 (ICAM1), ICAM1 (gene 3383)
The experiment is described as follows: LTEA_HepaRG_ICAM1: Life Technologies and Expression Analysis (LTEA) Assay for Intercellular Adhesion Molecule 1 (ICAM1) using HepaRG (AID 2283507). The procedure, abridged: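 HepaRG, 48 h exposure, 8-pt half-log series from 100 uM, 0.5% DMSO vehicle, duplicates. Readout: TaqMan qRT-PCR mRNA, housekeeping-normalized (ACTB/GAPDH/POLR2A). Bidirectional curve fit vs DMSO baseline.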

Read-out in experiment [6]: Insulin-like growth factor-binding protein 1 (IGFBP1), IGFBP1 (gene 3484)
The experiment is described as follows: LTEA_HepaRG_IGFBP1: Life Technologies and Expression Analysis (LTEA) Assay for Insulin-like growth factor-binding protein 1 (IGFBP1) using HepaRG (AID 2283508). The procedure, abridged:
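qRT-PCR mRNA read-out (TaqMan, Fluidigm array), normalised to three housekeeping genes; HepaRG cells, 48 h exposure, 8-pt half-log series from 100 uM, 0.5% DMSO vehicle; bidirectional curve fit vs DMSO baseline.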

Read-out in experiment [7]: Interleukin 6 (IL6), IL6 (gene 3569)
As to the kind of experiment: LTEA_HepaRG_IL6: Life Technologies and Expression Analysis (LTEA) Assay for Interleukin 6 (IL6) using HepaRG (AID 2283509). Put shortly:
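Transcript levels, normalized to three housekeeping genes, were quantified by qRT-PCR after 48 h chemical treatment of HepaRG cells. Eight-point half-log series from 100 uM in 0.5% DMSO, duplicates. Fitted both directions against DMSO baseline.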

Read-out in experiment [8]: Interleukin 6 Receptor (IL6R), IL6R (gene 3570)
The experiment is described as follows: LTEA_HepaRG_IL6R: Life Technologies and Expression Analysis (LTEA) Assay for Interleukin 6 Receptor (IL6R) using HepaRG (AID 2283510). Put shortly:
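Cells were thawed, plated and cultured 48 h, then medium was changed to serum-free induction medium. Chemicals were added in duplicate (100 uM top, half-log steps, 0.5% DMSO) for 48 h. Lysates were analyzed by qRT-PCR for IL6R expression.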

Read-out in experiment [9]: Potassium channel subfamily K member 1 (KCNK1), KCNK1 (gene 3775)
As to the kind of experiment: LTEA_HepaRG_KCNK1: Life Technologies and Expression Analysis (LTEA) Assay for Potassium channel subfamily K member 1 (KCNK1) using HepaRG (AID 2283511). The procedure, abridged: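 KCNK1 transcript measured by TaqMan qRT-PCR against three housekeeping genes, after HepaRG cells were treated 48 h with eight half-log concentrations (top 100 uM, 0.5% DMSO). Curves fitted bidirectionally relative to vehicle.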

Read-out in experiment [10]: Keratin 19 (KRT19), KRT19 (gene 3880)
The experiment is described as follows: LTEA_HepaRG_KRT19: Life Technologies and Expression Analysis (LTEA) Assay for Keratin 19 (KRT19) using HepaRG (AID 2283512). Put shortly: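 HepaRG, 48 h chemical exposure, 8-pt half-log CRC from 100 uM, 0.5% DMSO vehicle, duplicates. Readout: TaqMan qRT-PCR of KRT19 mRNA, housekeeping-normalized (ACTB/GAPDH/POLR2A). Bidirectional fit vs DMSO baseline.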

Read-out in experiment [11]: Lipase C (LIPC), LIPC (gene 3990)
The experiment is described as follows: LTEA_HepaRG_LIPC: Life Technologies and Expression Analysis (LTEA) Assay for Lipase C (LIPC) using HepaRG (AID 2283514). The procedure, abridged: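 LIPC expression was quantified by qRT-PCR against three housekeeping genes (ACTB, GAPDH, POLR2A). Differentiated human HepaRG cells received eight half-log doses (top 100 uM, 0.5% DMSO) in duplicate for 48 h; fitting bidirectional relative to DMSO.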

Read-out in experiment [12]: Lipoprotein lipase (LPL), LPL (gene 4023)
The experiment is described as follows: LTEA_HepaRG_LPL: Life Technologies and Expression Analysis (LTEA) Assay for Lipoprotein lipase (LPL) using HepaRG (AID 2283515). The procedure, abridged:
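LPL transcript levels quantified by TaqMan qRT-PCR against three housekeeping genes after 48 h chemical treatment of HepaRG cells. Eight-point half-log series from 100 uM in 0.5% DMSO, tested in duplicate; bidirectional fitting versus vehicle.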

Read-out in experiment [13]: MicroRNA 122 (MIR122), gene 406906
The experiment is described as follows: LTEA_HepaRG_MIR122: Life Technologies and Expression Analysis (LTEA) Assay for MicroRNA 122 (MIR122) using HepaRG (AID 2283516). Note: the transcript read is the microRNA miR-122. Put shortly: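 Human liver HepaRG cultures receive test chemicals for 48 h at eight half-log concentrations from 100 uM. Expression is quantified by qRT-PCR with ACTB/GAPDH/POLR2A normalization and fitted bidirectionally against 0.5% DMSO.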

Read-out in experiment [14]: matrix metalloproteinase-10 (MMP10), MMP10 (gene 4319)
As to the kind of experiment: LTEA_HepaRG_MMP10: Life Technologies and Expression Analysis (LTEA) Assay for matrix metalloproteinase-10 (MMP10) using HepaRG (AID 2283517). The procedure, abridged:
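Expression measured by TaqMan qRT-PCR with ACTB/GAPDH/POLR2A normalisation after 48 h chemical exposure of HepaRG cells. Eight half-log concentrations, top 100 uM, 0.5% DMSO vehicle, duplicates; gain or loss fitted against vehicle.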

Read-out in experiment [15]: matrix metalloproteinase-3 (MMP3), MMP3 (gene 4314)
As to the kind of experiment: LTEA_HepaRG_MMP3: Life Technologies and Expression Analysis (LTEA) Assay for matrix metalloproteinase-3 (MMP3) using HepaRG (AID 2283519). Put shortly:
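Fluidigm-based TaqMan qRT-PCR, normalized to ACTB, GAPDH and POLR2A and fitted bidirectionally versus 0.5% DMSO, measured transcript levels. Treatment: duplicate 48 h exposures of HepaRG cells, ~100,000/well, to eight half-log concentrations topping at 100 uM.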

Read-out in experiment [16]: Paternally Expressed 10 (PEG10), PEG10 (gene 23089)
The experiment is described as follows: LTEA_HepaRG_PEG10: Life Technologies and Expression Analysis (LTEA) Assay for Paternally Expressed 10 (PEG10) using HepaRG (AID 2283520). The procedure, abridged: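 Human HepaRG cultures are dosed for 48 h across an eight-point half-log series starting at 100 uM, with 0.5% DMSO as vehicle and baseline. Gain or loss of PEG10 transcript is measured by qRT-PCR and fitted in both directions.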

Read-out in experiment [17]: Nuclear factor NF-kappa-B p105 subunit (Homo sapiens) (UniProt P19838)
As to the kind of experiment: LTEA_HepaRG_NFKB1: Life Technologies and Expression Analysis (LTEA) Assay for Nuclear Factor Kappa B Subunit 1 (NFKB1) using HepaRG (AID 2283521).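 Note: TaqMan qRT-PCR transcript normalised to ACTB GAPDH and POLR2A housekeeping genes.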 Put shortly: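 Differentiated human HepaRG cells were exposed for 48 h in serum-free induction medium to eight concentrations (top 100 uM, half-log steps, 0.5% DMSO), in duplicate. NFKB1 mRNA was measured by TaqMan qRT-PCR, normalized to ACTB/GAPDH/POLR2A, and fitted bidirectionally against DMSO.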

The source made the active and inactive calls. Rule for the calls: active = hit-call score of the fitted dose curve at least 0.9, where 1 is the maximum; inactive = score below 0.9.

Chain of Hypoxia-inducible factor 1-alpha (Homo sapiens) (Q16665 whole entry, looked up): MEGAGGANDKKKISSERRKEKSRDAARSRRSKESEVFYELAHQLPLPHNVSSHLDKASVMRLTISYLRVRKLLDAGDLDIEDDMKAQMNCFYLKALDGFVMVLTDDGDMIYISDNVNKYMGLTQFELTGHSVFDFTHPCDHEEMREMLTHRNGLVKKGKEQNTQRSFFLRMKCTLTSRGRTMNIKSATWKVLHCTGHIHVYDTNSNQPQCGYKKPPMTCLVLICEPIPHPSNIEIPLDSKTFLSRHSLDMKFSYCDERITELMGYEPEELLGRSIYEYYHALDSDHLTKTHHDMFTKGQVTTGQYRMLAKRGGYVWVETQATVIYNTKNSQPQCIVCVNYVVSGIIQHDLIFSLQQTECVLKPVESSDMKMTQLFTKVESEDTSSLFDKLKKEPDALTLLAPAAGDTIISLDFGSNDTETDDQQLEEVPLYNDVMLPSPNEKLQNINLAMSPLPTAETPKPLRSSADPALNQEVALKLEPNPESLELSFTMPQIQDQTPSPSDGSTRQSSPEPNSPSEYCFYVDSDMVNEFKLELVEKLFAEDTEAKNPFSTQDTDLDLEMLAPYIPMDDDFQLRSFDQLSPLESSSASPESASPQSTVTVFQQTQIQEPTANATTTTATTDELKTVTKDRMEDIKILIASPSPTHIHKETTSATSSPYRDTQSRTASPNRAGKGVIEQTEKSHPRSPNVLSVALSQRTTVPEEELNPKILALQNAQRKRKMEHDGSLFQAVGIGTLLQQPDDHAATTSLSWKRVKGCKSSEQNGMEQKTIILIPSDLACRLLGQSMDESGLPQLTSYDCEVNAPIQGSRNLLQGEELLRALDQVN
Chain of Nuclear factor NF-kappa-B p105 subunit (Homo sapiens) (P19838 whole entry, looked up): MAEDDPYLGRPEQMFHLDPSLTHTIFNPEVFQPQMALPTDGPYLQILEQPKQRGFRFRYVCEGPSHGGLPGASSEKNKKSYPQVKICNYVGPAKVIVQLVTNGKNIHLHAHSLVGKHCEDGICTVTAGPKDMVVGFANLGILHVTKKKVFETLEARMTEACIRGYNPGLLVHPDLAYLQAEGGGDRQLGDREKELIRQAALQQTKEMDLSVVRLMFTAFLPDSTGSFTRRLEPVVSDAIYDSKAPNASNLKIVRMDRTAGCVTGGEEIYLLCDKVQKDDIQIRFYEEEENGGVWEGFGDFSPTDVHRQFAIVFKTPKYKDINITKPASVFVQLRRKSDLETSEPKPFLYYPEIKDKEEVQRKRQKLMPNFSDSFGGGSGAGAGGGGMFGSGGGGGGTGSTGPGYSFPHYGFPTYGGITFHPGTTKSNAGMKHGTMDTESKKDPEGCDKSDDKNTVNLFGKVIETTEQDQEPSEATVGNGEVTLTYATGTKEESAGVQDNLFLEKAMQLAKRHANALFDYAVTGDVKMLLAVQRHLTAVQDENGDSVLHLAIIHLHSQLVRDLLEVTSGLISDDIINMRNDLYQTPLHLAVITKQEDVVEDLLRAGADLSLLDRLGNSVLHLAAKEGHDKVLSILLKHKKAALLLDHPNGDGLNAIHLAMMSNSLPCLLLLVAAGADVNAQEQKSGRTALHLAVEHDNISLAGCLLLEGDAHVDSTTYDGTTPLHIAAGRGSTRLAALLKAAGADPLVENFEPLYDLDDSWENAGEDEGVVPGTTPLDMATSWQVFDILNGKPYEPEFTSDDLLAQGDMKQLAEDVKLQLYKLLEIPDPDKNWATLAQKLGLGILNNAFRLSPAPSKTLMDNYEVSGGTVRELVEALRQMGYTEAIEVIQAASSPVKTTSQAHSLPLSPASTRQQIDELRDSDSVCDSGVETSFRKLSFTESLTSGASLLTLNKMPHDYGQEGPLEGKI

Consider `CCOP(=S)(OCC)OC(Cl)C(Cl)(Cl)Cl` (stereo not drawn), for which the compound was classed as inactive (in [1]; in experiment [2]; in experiment [3]; with HGF (gene 3082); in experiment [4]; in experiment [5]). In addition, the call in [6], in experiment [7], in experiment [8], in [9], in experiment [10] and in experiment [11] was inactive. Further, the compound was called inactive in experiment [12], in experiment [13], in experiment [14], in experiment [15], in [16] and in [17].

As to `N#CSCSC#N`, the call (in experiment [1]; in experiment [2]; with HGF (gene 3082); in experiment [4]; in [5]; in experiment [6]) was inactive. For the same compound, the outcome in [7], in experiment [9], in experiment [15], in experiment [16] and in [17] was inactive. Also, the half-maximal activity concentration (AC50) (usually the midpoint of the concentration-response curve, whichever way the signal moves) in experiment [3] was 82.1 µM (active); in experiment [8], 68.4 µM (active); in [10], 90.1 µM (active); in experiment [11], 93.7 µM (active); in [12] it was 78.1 µM (active); in experiment [13], 65.1 µM (active). Besides, the half-maximal activity concentration (AC50) in experiment [14] was 83 µM (active).

In the case of `CC(C)=CC1C(C(=O)OCN2C(=O)C3=C(CCCC3)C2=O)C1(C)C` (stereo not drawn), the outcome (in experiment [1]; in [2]; in [3]; in the experiment with HGF (gene 3082); in [4]; in [5]) was inactive. Further, the call in experiment [6], in experiment [7], in experiment [8], in experiment [9], in [10] and in experiment [11] was inactive. In addition, the call in [12], in experiment [13], in [14], in [15] and in experiment [16] was inactive.
